ADAM10 inh = inhibits human ADAM10 | recombinant ADAM10, EDANS/DABCYL FRET peptide cleavage, 3 h | inhibition, % at 7 µM | 370,000 compounds, 0.62% hits | AID 720582;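 active = inhibition above a per-campaign cutoff equal to the mean of compounds falling between control-based bounds plus 3 SD, cut at about 20% in these data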;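 note: 0% = DMSO wells while the 100% control is not disclosed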
GC-A act = GC-A (human) enzyme activation; AID 1671463; activation, % at 10 µM; HEK293 GC-A cells, cGMP TR-FRET, EC30 ANP; 0% at EC30 ANP, 100% saturating ANP; 370,000 compounds, 0.14% hits; in the data active = activation above about 40%
Target sequence (P16066 whole entry, looked up): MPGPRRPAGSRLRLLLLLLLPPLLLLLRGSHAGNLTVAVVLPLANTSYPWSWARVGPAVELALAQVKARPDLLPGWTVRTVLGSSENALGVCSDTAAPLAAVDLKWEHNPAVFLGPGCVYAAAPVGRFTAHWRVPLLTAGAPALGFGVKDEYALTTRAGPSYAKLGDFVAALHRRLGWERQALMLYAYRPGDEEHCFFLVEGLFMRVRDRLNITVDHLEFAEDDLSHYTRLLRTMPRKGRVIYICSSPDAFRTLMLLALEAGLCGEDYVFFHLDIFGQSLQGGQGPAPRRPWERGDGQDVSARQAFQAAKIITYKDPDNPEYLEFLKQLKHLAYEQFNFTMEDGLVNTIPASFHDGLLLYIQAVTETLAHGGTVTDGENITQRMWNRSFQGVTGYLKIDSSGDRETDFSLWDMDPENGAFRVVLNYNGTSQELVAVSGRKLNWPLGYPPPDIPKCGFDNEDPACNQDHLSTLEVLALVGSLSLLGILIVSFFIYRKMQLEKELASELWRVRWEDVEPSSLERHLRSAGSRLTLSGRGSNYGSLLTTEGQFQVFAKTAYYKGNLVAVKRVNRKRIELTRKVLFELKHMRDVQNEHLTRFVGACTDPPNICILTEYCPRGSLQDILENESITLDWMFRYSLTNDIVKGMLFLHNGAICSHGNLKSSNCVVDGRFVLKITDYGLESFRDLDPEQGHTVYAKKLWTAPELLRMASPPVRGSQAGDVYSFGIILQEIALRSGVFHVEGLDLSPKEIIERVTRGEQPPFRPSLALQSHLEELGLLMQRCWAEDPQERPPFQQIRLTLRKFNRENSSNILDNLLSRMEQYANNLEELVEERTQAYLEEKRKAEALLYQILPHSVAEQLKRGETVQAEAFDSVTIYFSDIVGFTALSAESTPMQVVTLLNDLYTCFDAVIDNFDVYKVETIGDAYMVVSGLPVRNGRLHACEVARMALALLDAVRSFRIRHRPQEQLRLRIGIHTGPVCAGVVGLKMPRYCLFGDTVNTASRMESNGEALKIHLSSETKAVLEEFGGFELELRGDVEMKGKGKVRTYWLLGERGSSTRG
GC-B act = GC-B (human) receptor activation. HEK293-GC-B cells, CNP EC30, cGMP TR-FRET; 0% at EC30 CNP, 100% saturating CNP. 370,000 compounds, 0.11% hits. activation, % at 10 µM;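 active = activation at 10 µM reaching about 35% in either raw or pattern-adjusted values, limit read from the data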
ADAM17 inh = ADAM17 inhibition, QFRET primary screen; 370,000 compounds, 0.83% hits; P78536; inhibition, % at 6.95 µM; recombinant ADAM17, EDANS/DABCYL FRET peptide cleavage;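 active = inhibition above the mean of compounds lying between control limits plus 3 SD, set per campaign, cut at about 8.5% in these data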;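 note: 0% = DMSO-only wells as the low control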
ADAM10 confirm = human ADAM10 inhibition, confirmation. shares compounds with ADAM10 inh. ADAM10 QFRET peptide cleavage, EDANS fluorescence. inhibition, % at 6.95 µM. 2,100 compounds, 1% hits;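 active = inhibition above about 20% chosen separately for each screening run, limit read from the data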;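 note: 0% = DMSO wells and 100% = marimastat wells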
ADAM17 counter = counter-screen for ADAM10 exosite inhibitors: inhibitors of human ADAM17; ADAM17 QFRET peptide cleavage, EDANS fluorescence; shares compounds with ADAM10 inh; 2,100 compounds, 0.5% hits; inhibition, % at 6.95 µM; AID 743214;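 active = mean triplicate inhibition above the solvent-only control wells' mean plus 3 SD, cut at about 12% in these data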;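 note: 0% = DMSO wells and 100% = marimastat wells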
Numbers without * were called inactive. The list is not random: actives were taken first. Their share in the collection is about 1.3%.

`CCCc1ccc(Oc2cn[nH]c2-c2ccc(O)c(C)c2O)cc1` gave ADAM10 inh 32*, GC-A act 47*, GC-B act 4, ADAM17 inh 14*, ADAM10 confirm 11 and ADAM17 counter 4.
COc1ccc(CNC(=O)C2(c3ccc(Cl)cc3)CC2)cc1 was read as ADAM10 inh 21*, GC-A act -19, GC-B act -12, ADAM17 inh 3, ADAM10 confirm 0 and ADAM17 counter 0.
Screening COc1ccc(N2CCN(CCNS(=O)(=O)c3ccc(C)cc3)CC2)cc1 returned ADAM10 inh 86*, GC-A act 3, GC-B act 6, ADAM17 inh 3, ADAM10 confirm 2 and ADAM17 counter 2.
Screening O=C(NNC(=O)c1cc(-c2cccc(Br)c2)nc2ccccc12)c1csc(N2CCOCC2)n1 returned ADAM10 inh 22*, GC-A act -7, GC-B act 0, ADAM17 inh 7, ADAM10 confirm 9 and ADAM17 counter 3.
`CCOc1ccc(S(=O)(=O)n2cnc3ccccc32)cc1` gave ADAM10 inh 64*, GC-A act -1, GC-B act 1, ADAM17 inh -1, ADAM10 confirm 3 and ADAM17 counter 0.
For Cc1cc(C)c(C)c(S(=O)(=O)N2CCC(C(=O)NCc3ccco3)CC2)c1C the results were ADAM10 inh -2, GC-A act -13, GC-B act -4 and ADAM17 inh -1.
CN(CCCC1CCCC1)C(=O)c1cc(COc2ccc(F)cc2F)on1 was read as ADAM10 inh 22*, GC-A act 2, GC-B act -1, ADAM17 inh 1, ADAM10 confirm 5 and ADAM17 counter 2.
Screening CC1CCCCC1NC(=O)C1CC(=O)N(Cc2ccccc2)C1 (centres undefined) returned ADAM10 inh 54*, GC-A act 1, GC-B act 1, ADAM17 inh -6, ADAM10 confirm 0 and ADAM17 counter 1.
Screening Oc1ccc(-c2nccc(-c3ccc(Br)cc3)n2)cc1 returned ADAM10 inh 20*, GC-A act -1, GC-B act -11, ADAM17 inh 6, ADAM10 confirm 6 and ADAM17 counter 2.
CC(Nc1nc(-c2ccc(F)cc2)cs1)c1nc2cc(Cl)c(N3CCCCC3)cc2n1CCCO (centres undefined) was read as ADAM10 inh 42*, GC-A act -2, GC-B act -6, ADAM17 inh 4, ADAM10 confirm 4 and ADAM17 counter 2.
CC(C)C[C@H](NC(=O)c1nc[nH]c1C(=O)N[C@@H](CC(C)C)C(=O)OC(C)(C)C)C(=O)OCc1ccccc1 was read as ADAM10 inh 6, GC-A act 2, GC-B act 0 and ADAM17 inh 2.
COc1ccc(S(=O)(=O)N2CCN(C(=O)c3ccc([N+](=O)[O-])o3)CC2)cc1 was read as ADAM10 inh 21*, GC-A act -10, GC-B act -7, ADAM17 inh 5, ADAM10 confirm 1 and ADAM17 counter 1.
NC(=O)c1ccc(NC(=O)C2CCCC2)cc1 was read as ADAM10 inh 7, GC-A act 3, GC-B act 2 and ADAM17 inh -5.
O=C1NC[C@H](c2ccccc2)OC(=O)[C@@H](Cc2ccc(F)cc2)CC/C=C/C[C@H]1CC(=O)N(CCO)Cc1ccccc1 was read as ADAM10 inh 13, GC-A act -2, GC-B act -2 and ADAM17 inh 6.
For CCc1nnc(NC(=O)CSc2ccc(-c3ccc(-n4cccn4)cc3)nn2)s1 the results were ADAM10 inh 54*, GC-A act -1, GC-B act -2, ADAM17 inh -3, ADAM10 confirm 0 and ADAM17 counter 0.
Screening COc1cc(C2C(C#N)=C(N)Oc3cc(N(C)C)ccc32)cc2c1OCO2 (centres undefined) returned ADAM10 inh 4, GC-A act -15, GC-B act -7 and ADAM17 inh -3.
For COc1cc(-c2nc3cnccn3c2Nc2c(C)cccc2C)ccc1O the results were ADAM10 inh -140, GC-A act 1, GC-B act -5 and ADAM17 inh -54.
O=C(Nc1ccc(F)cc1)Nc1ccccc1NS(=O)(=O)c1cccs1 was read as ADAM10 inh 1, GC-A act 4, GC-B act -4 and ADAM17 inh 2.
For Cc1csc(NC(=O)Cc2coc3cc(C)c(C(C)C)cc23)n1 the results were ADAM10 inh 23*, GC-A act 0, GC-B act -5, ADAM17 inh 7, ADAM10 confirm 7 and ADAM17 counter 1.
Screening O=C(O)c1ccccc1NS(=O)(=O)c1cccc2cccnc12 returned ADAM10 inh 22*, GC-A act 4, GC-B act 1, ADAM17 inh 0, ADAM10 confirm -1 and ADAM17 counter 0.
Screening CCOC(=O)c1c(C)oc2ccc(NS(=O)(=O)c3cccs3)cc12 returned ADAM10 inh 21*, GC-A act 1, GC-B act 7, ADAM17 inh 5, ADAM10 confirm 5 and ADAM17 counter 1.
COc1ccc(OC)c(N/C=C/C(=C(C#N)C#N)N(C)C)c1 was read as ADAM10 inh 3, GC-A act 3, GC-B act 4 and ADAM17 inh -2.
COC(=O)[C@H](Cc1ccccc1)NC(=O)c1ccc2ccccc2n1 was read as ADAM10 inh 8, GC-A act -2, GC-B act -2 and ADAM17 inh 2.
O=C(Nc1ccc(Cl)c([N+](=O)[O-])c1)C(Sc1ccccc1)c1ccccc1 (centres undefined) was read as ADAM10 inh 26*, GC-A act -2, GC-B act -4, ADAM17 inh 11*, ADAM10 confirm 8 and ADAM17 counter 3.
Screening Cc1ccc(-c2nc(C3CCCN(S(=O)(=O)c4ccc(Cl)s4)C3)no2)cc1 (centres undefined) returned ADAM10 inh -3, GC-A act -1, GC-B act 0 and ADAM17 inh -3.
Screening CCO[C@H]1OC(C(=O)NCc2ccccc2)=C[C@@H](c2ccc(C(F)(F)F)cc2)[C@@H]1CCCO returned ADAM10 inh 22*, GC-A act -2, GC-B act 12, ADAM17 inh 2, ADAM10 confirm -1 and ADAM17 counter 0.
Screening Cc1cccc(NC(=O)CNC(=O)Cn2cc(C(F)(F)F)cc(Cl)c2=O)c1C returned ADAM10 inh 2, GC-A act -2, GC-B act -2 and ADAM17 inh 4.
Screening CCOc1ccc(N2C(=O)/C(=C/c3cc(OC)c(OC)c(OC)c3)N(CC(=O)OC)C2=S)cc1 returned ADAM10 inh 20*, GC-A act 1, GC-B act 5, ADAM17 inh 7, ADAM10 confirm 1 and ADAM17 counter 1.
